# Reference: PubChem BioAssay AID2551 (National Center for Advancing Translational Sciences (NCATS), 2010)
# Values joined by “and” are separate entries in the source; they are usually repeats but may differ in a detail not shown here. Equal values may be shown once. Screen size: about 310,000 compounds; about 17,000 (5.5%) were called active. A call without a number means that no potency is given here. Not shown: some 11% with an inconclusive outcome. Calls come from the whole dose curve; as a rule, active = well fitted inhibition curve with a large enough effect; inconclusive = small, poorly fitted or top-dose-only effect, or effect the other way; inactive = no such curve, though single readings can be large or run the other way. For the sample, actives were picked, then their nearest neighbours and some compounds at random. Where a structure was tested more than once in an assay, its records may differ in their call.
# Molecular target: Nuclear receptor ROR-gamma (Mus musculus) (UniProt P51450)
# Sequence (P51450 whole entry, looked up): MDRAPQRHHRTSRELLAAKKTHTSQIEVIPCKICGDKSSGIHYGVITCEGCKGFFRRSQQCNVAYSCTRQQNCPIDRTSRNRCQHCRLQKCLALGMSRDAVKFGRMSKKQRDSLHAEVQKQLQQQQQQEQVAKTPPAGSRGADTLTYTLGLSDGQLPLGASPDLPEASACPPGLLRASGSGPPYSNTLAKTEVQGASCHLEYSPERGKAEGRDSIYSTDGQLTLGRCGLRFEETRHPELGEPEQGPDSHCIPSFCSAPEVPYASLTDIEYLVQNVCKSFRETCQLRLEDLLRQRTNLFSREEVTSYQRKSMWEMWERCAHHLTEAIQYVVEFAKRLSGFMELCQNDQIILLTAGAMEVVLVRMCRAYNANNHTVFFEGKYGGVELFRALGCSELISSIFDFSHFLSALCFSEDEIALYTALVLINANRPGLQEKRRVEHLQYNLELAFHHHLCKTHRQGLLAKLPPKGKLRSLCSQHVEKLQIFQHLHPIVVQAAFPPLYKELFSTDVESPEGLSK
# Assay: qHTS for inhibitors of ROR gamma transcriptional activity; note: nearly all actives have a fitted effect of over 60% in size
# Conditions: Drosophila S2 Gal4-RORgamma UAS-luciferase reporter, 20 h; series mostly up to 53.6 µM
# Description: NIH Molecular Libraries Probe Production Network [MLPCN] NIH Chemical Genomics Center [NCGC] MLPCN Grant: R03 DA026211-01 Assay Provider: Dan Littman, New York University Assay Overview: The retinoic acid-related orphan receptor (ROR) gamma is a transcription factor that has a central role in the differentiation of Th17 cells, a subset of T helper cells that secrete the inflammatory cytokines IL-17, IL-17F, and IL-22. Th17 cells have been implicated in graft versus host disease, autoimmune disease and asthma. ROR gamma is induced in naive T helper cells in the presence of TGF-beta combined with IL-6, IL-21, or IL-23, and thereafter directs the expression of the Th17 lineage cytokines. To study the mechanism of action of ROR gamma, an insect cell-based assay was screened. This Drosophila Schneider cell line was stably transfected with two vectors: a gene expressing a fusion of the Gal4 DNA binding domain and ROR gamma transactivation domain under the control of the metallothionine promoter and a Photinus luciferase reporter regulated by the Gal4 binding site enhancer, UAS. […] Small molecule inhibitors of ROR gamma activity are detected by a decrease in luciferase reporter activity.
# Assay Protocol Summary: For screening, 600 cells in 4 uL/well were dispensed into white solid 1536-well plates (Grenier) using a solenoid-based dispenser. Following transfer of 23 nL compound or DMSO vehicle by a pin tool, the plates were incubated 1 hr at ambient temperature, and 1 uL/well copper sulfate (700 uM final concentration) was added. The plates were centrifuged 15 s at 1000 RPM and incubated 20 hr at ambient temperature. After addition of 1.5 uL Photinus luciferase detection reagent, the plates were incubated 10 min at ambient temperature and then read by an ViewLux (Perkin Elmer) to detect luminescence. Keywords: NIH Roadmap, MLPCN, MLI, MLSMR, qHTS, NCGC, qHTS, nuclear hormone receptor, retinoic acid-related orphan receptor, ROR gamma
# Potency is the fitted concentration of half-maximal effect.
row,SMILES,Potency
1,Cn1c(O)c(C=NCCN2CCNCC2)c(=O)n(C)c1=O,inactive
2,COC(=O)N1C(c2ccccc2)C1c1ccccc1 (stereo not drawn),inactive
3,N[C@H](C(=O)O)c1cc(=O)[nH]o1,inactive
4,COc1cc2c(cc1OC)[C@@H]1C(=O)c3ccc(O)c(CC=C(C)C)c3OC1CO2 (stereo partly drawn),inactive
5,COC1CC(OC2CC[C@@]3(C=O)C4CC[C@]5(C)C(C6=CC(=O)OC6)CC[C@@]5(O)C4CC[C@]3(O)C2)OC(C)C1O (stereo partly drawn),inactive
6,Cc1nc2ccccn2c1P(=S)(N1CCCCC1)N1CCCCC1,7.08 µM (active)
7,CC[C@H]1CN2CCc3cc(OC)c(OC)cc3[C@@H]2C[C@@H]1C[C@H]1NCCc2cc(OC)c(OC)cc21,1.26 µM (active)
8,CCCCC(=O)N/N=C/c1c(O)n(CCC2=CCCCC2)c(=O)[nH]c1=O,inactive
9,Cc1ccc(-n2c(O)c(C=NCC3CCCO3)c(=O)[nH]c2=O)c(C)c1 (stereo not drawn),inactive
10,Cc1cc(C)cc(NC(=S)NC2CC3CCCC(C2)N3Cc2cccs2)c1 (stereo not drawn),8.91 µM (active)
11,CCCCC(=O)N/N=C/c1c(O)n(CC)c(=S)n(CC)c1=O,2 µM (active)
12,CN1CCN(C(=O)O[C@@H]2c3nccnc3C(=O)N2c2ccc(Cl)cn2)CC1,inactive
13,CCCCC(=O)N/N=C/c1c(O)n(-c2ccccc2)c(=O)[nH]c1=O,inactive
14,C[C@@]12CCC3C(CC[C@@H]4CC(O)CC[C@@]34C)C1CCC2O (stereo partly drawn),inactive
15,CC(=C1C(=O)c2ccccc2C1=O)N1CCN(CCN=Cc2c(O)n(C)c(=O)n(C)c2=O)CC1,7.08 µM (active)
16,COC(=O)c1ccc2[se]c(CC3CCCCC3)c(I)c2c1,inactive
17,C[C@@]12CC[C@H]3[C@@H](CC[C@]4(O)C[C@H](O)CC[C@@]34C=O)[C@]1(O)CC[C@@H]2C1=CC(=O)OC1,inactive
18,c1ccc2c(c1)[I+]c1ccccc1-2,inactive
19,O=C(NC(=S)N1C[C@H]2C[C@H](C1)c1cccc(=O)n1C2)c1ccc(F)cc1,11.2 µM (active)
20,Cc1ncsc1CCCl,inactive
21,COc1ccccc1-c1[se]c2ccccc2c1I,inactive

row,SMILES,Potency
1,CCCCC#N,inactive
2,COc1cccc(OC)c1C(=O)NC(=S)N1C[C@H]2C[C@H](C1)c1cccc(=O)n1C2,inactive
3,CCCCC/C=C\C/C=C\C/C=C\CCCCCCC(=O)NCCO,inactive
4,c1ccc2sc(SNC3CCCCC3)nc2c1,8.91 µM (active)
5,O=C(O)c1ccccc1NC(=O)C1C2CCC(O2)C1C(=O)O (stereo not drawn),inactive
6,O=C(Nc1cccc(F)c1)N1CC[C@@]2(CCCN(C(=O)Oc3ccccc3)C2)C1,inactive
7,Fc1ccc(C(OCCN2CCN(C/C=C\c3ccccc3)CC2)c2ccc(F)cc2)cc1,14.1 µM (active)
8,COc1cccc(C(=O)N2C[C@H]3C[C@@H](C2)c2cccc(=O)n2C3)c1,inactive
9,CN1CCN(c2cc(N3CCNCC3)ccc2[N+](=O)[O-])CC1,inactive
10,BrC1C(Br)C(Br)C(Br)C(Br)C1Br (stereo not drawn),5.01 µM (active)
11,O=C1C2CCN(CC2)C1(CO)CO,inactive and 25.1 µM (active)
12,CC(Cl)Cl,inactive
13,CC(=O)OC1C2CCC3C1(CC(O)[C@@]1(O)[C@@H](CC(O)C1(C)C)[C@]3(C)O)C[C@@]2(C)O (stereo partly drawn),inactive
14,CCCCCCCCc1[se]c2ccccc2c1Br,inactive
15,O=[N+]([O-])c1ccc(Cl)c(Cl)c1,inactive
16,N#Cc1cc(Br)c(O)c(Br)c1,inactive
17,CN1C2CC3CC1C(O3)C2O (stereo not drawn),inactive
18,N[C@H](Cc1o[nH]c(=O)c1Cl)C(=O)O,inactive
19,O=P1(Oc2ccccc2)CC(O)C(O)C(COCc2ccccc2)O1 (stereo not drawn),inactive
20,C=CCSSCC=C,inactive
21,CC(C)(c1ccc(OC[C@@H]2CO2)cc1)c1ccc(OC[C@H]2CO2)cc1,inactive

row,SMILES,Potency
1,c1csc(CN2CC3(CCNCC3)C2)n1,inactive
2,CC[C@]1(O)C(=O)OCc2c1cc1n(c2=O)Cc2cc3ccccc3nc2-1,inactive
3,C1CC[C@H]([C@@]23C[C@H](C[C@H]4CCCN[C@H]42)[C@@H]2CCCCN2C3)NC1,inactive
4,c1ccc(CCCCN2CCC(c3ccccc3)CC2)cc1,inactive
5,C=CC#N,inactive
6,CCN(CC)c1nc(C)cc(OP(=S)(OC)OC)n1,inactive
7,Clc1ccc([C@@H]2C[C@H]3CC[C@@H]2N3)cn1,inactive
8,CC(C)(O)c1[se]c2ccccc2c1I,inactive
9,CO[C@H]1[C@@H](O)[C@@H](C)O[C@H](O[C@H]2[C@H](Oc3cccc4c(O)c5c(=O)oc6ccc(C)c7c(=O)oc(c34)c5c67)O[C@H](C)[C@H](O)[C@@H]2O)[C@@H]1O,11.2 µM (active)
10,CNCC[C@H](Oc1ccc(C(F)(F)F)cc1)c1ccccc1,inactive
11,CCCCC/C=C\C/C=C\C/C=C\C/C=C\CCCCCC(=O)NCCO,inactive
12,COc1ccc(CN2CCN(c3ccccc3F)CC2)c(OC)c1,inactive
13,COC1=C[C@]23CCCN2CCc2cc4c(cc2[C@@H]3[C@@H]1O)OCO4,inactive
14,CCOc1ccc(-c2cc(C)[n+](CCN(CC)CC)c(-c3ccc(OCC)cc3)c2)cc1,inactive
15,C[C@@H]1C[C@@H]2O[C@H]2/C=C\C=C\C(=O)Cc2c(Cl)c(O)cc(O)c2C(=O)O1,10 µM (active)
16,COc1cc(-n2c(=S)[nH]c3ccc(C)cc3c2=O)c(Cl)cc1Cl,2.51 µM (active)
17,N#CCCCl,inactive
18,C[C@]12O[C@H](C[C@@]1(O)C(=O)O)n1c3ccccc3c3c4c(c5c6ccccc6n2c5c31)CNC4=O,inactive
19,CCN1C[C@]2(COC)C(O)C[C@H](OC)[C@@]34C5C[C@]6(O)C(OC)C(O)[C@](OC(C)=O)(C5C6OC(=O)c5ccccc5)C(C(OC)C23)C14 (stereo partly drawn),inactive
20,CC(C)(c1ccccc1)c1ccc(O)cc1,inactive
21,Cn1c(O)c(C=NCCCC(=O)O)c(=O)n(C)c1=O,inactive
